SKKanGAS inh – inhibitors of SKKanGAS S. pyogenes growth in kanamycin (SK-promoter or general growth effect); BacTiter-Glo, 6 h; inhibition, % at 7.5 µM; hit rate 1.3% among 300,000;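 active = mean replicate score, as percent of positive control median, at least 50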;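 note: strain carries kanamycin resistance gene driven by streptokinase promoter and grows in 40 µg/ml kanamycin; loss of luminescence reflects streptokinase promoter inhibition or plain growth inhibition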
Beta apoptosis – beta cell apoptosis inhibition. INS-1E cytokine-induced death, ATP luminescence, 48 h; percent of positive-control rescue, neutral wells zero. hit rate 0.8% among 300,000. protection from apoptosis, % (test concentration not listed). AID 435005;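 active = Every replicate reaches about 75%, or at least half do and their mean reaches it too, limit read from the data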;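 note: higher means more ATP so stronger rescue from cytokine killing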
Calb FLC – affects C. albicans growth with fluconazole; C. albicans CaCi-2 (fluconazole-resistant clinical isolate) + fluconazole, Alamar Blue growth, 48 h; growth inhibition, % (test concentration not listed); hit rate 0.57% among 300,000;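 active = growth inhibition above about 58% in most replicates, limit read from the data, passing the limit was not always enough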;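 note: all wells also contain fluconazole at 8 µg/ml as a sub-toxic cotreatment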
CSC inhib – blocks cancer stem cells; hit rate 1.1% among 300,000; inhibition, % at 7.5 µM; AID 2717; cancer stem cell-like cells viability, luminescence; in the data active = inhibition above about 75%; tested in HMLE shEcad cells
MPTP inh – permeability transition pore inhibition; isolated mouse mitochondria, Ca2+ swelling absorbance, 30 min; inhibition, % at 10 µM; hit rate 1.4% among 360,000;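 active = inhibition of 50% or more, scaled per plate between neutral and stimulator controls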
Mdm2-MdmX inh – disrupts the human Mdm2-MdmX interaction; O15151+Q00987; AID 485346; SaOS-2 split-luciferase Mdm2/MdmX complementation, luminescence; hit rate 3% among 330,000; inhibition, % at 8 µM;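 active = inhibition of at least 50% at 8 µM in the primary screen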
Hits are given with their value; . = inactive; / = no result given. This is a sample that favours compounds with a hit; in the whole collection about 5.4% have one here.

SMILES	SKKanGAS inh	Beta apoptosis	Calb FLC	CSC inhib	MPTP inh	Mdm2-MdmX inh
O=C(O)CCCCCN1C(=O)/C(=C/c2cn(-c3ccccc3)nc2-c2cccs2)SC1=S	/	/	/	/	.	/
COc1cccc(NCc2cc(=O)oc3cc(-c4ccccc4)c(O)cc23)c1	109.6	.	.	.	.	.
COc1ccc(C(=O)NC(=S)NNC(=O)c2ccc(NC(C)=O)cc2)cc1Br	70	.	.	.	.	.
C=CCNC(=S)N/N=C/c1ccc(-c2ccc(OC)cc2)o1	.	.	104	.	.	.
Cc1cc(Nc2nc(Cl)c(Cl)cc2Cl)n(-c2ccccc2)n1	.	.	.	99	.	.
CCn1c(O)c(N=NC(=O)c2cccs2)c2ccccc21	.	.	54	.	.	.
CCn1c(NC(=O)/C=C/c2ccc(F)cc2)nc2ccccc21	62	.	.	.	.	.
O=C(NC1CCCC1)C1c2ccccc2OCC(=O)N1CCc1c[nH]c2ccccc12 (configuration not stated)	/	/	/	/	.	/
CC(C)CCNC(=O)c1onc(CSc2ccc(Cl)cc2)c1C(=O)NCCC(C)C	.	.	.	.	.	.
O=C(/C=C/c1ccc2c(c1)OCO2)NCCSCc1cccc(Cl)c1	.	.	.	102	.	.
O=C(NNC(=O)c1ccccc1O)c1ccc(-c2ccc([N+](=O)[O-])cc2)o1	.	/	91	.	.	.
C/C(=N\NC(=O)COc1ccc(C)cc1C(C)C)c1cc2ccccc2o1	57.4	.	.	/	.	.
OCCN1CCN(CCCN2c3ccccc3CCc3ccccc32)CC1	/	/	/	/	.	/
CCCCNC(=O)/C(=C\c1ccc([N+](=O)[O-])o1)NC(=O)c1ccccc1	.	.	100	.	.	.
CC(C)Nc1nc(Oc2ccc(Cl)cc2Cl)cc(C(F)(F)F)n1	79	.	.	/	.	.
COc1ccc(OC)c(CCNC(=O)CCc2nnc3ccc(N4CCCCC4)nn23)c1	.	/	.	.	.	.
CCCN(CCC)S(=O)(=O)c1ccc(C(=O)Nc2nnc(-c3cccc(OC)c3)o2)cc1	108.1	.	.	.	.	.
COc1ccc(C(=O)OCC(=O)Nc2nnc(-c3ccccc3)o2)cc1	59.1	.	.	.	.	.
OC(COC(c1ccc(F)cc1)c1ccc(F)cc1)CN1CCc2ccccc2C1 (configuration not stated)	.	102	.	.	.	.
CC(C)CCN1CC(=O)N2Cc3[nH]c4ccccc4c3C[C@H]2C1=O	.	.	.	.	.	.
O=C(O)c1ccccc1C(=O)NNc1ccc(Cl)cc1	.	.	.	91.1	.	.
CCN(CC)CCNC(=O)c1cc2c(=O)n(CC)c3ccccc3c2s1	.	.	.	.	.	.
Cc1cc2occ(CC(=O)Nc3nnc(C4CC4)s3)c2cc1C	/	.	/	/	.	.
O=C(Nc1ccc(S(=O)(=O)N2CCOCC2)cc1)c1ccc([N+](=O)[O-])s1	.	90	/	.	.	.
COc1ccc(OC)c(CCNC(=O)C(=O)Nc2ccc3nc4n(c(=O)c3c2)CCCCC4)c1	57	.	.	/	.	.
SMILES	SKKanGAS inh	Beta apoptosis	Calb FLC	CSC inhib	MPTP inh	Mdm2-MdmX inh
OCCCNc1cc(-c2ccccc2)nc2cc(-c3ccc(F)cc3)nn12	.	.	.	83	.	.
COc1ccc(/C=C2\Sc3ccc(C(=O)N4CCOCC4)cc3N(C)C2=O)cc1	59.9	.	.	.	.	.
O=C(CCC(=O)c1ccc(F)cc1)Nc1cc(Cl)cc(Cl)c1	.	.	.	.	.	.
CCOc1cc(/C=C2/NC(=O)NC2=O)cc(Br)c1OCc1ccc(C(=O)O)cc1	.	.	.	.	.	.
CC1(C)CN(c2ccccc2)N(C(=O)c2ccc(F)cc2)C1=O	.	.	.	92	.	.
Fc1ccc(Nc2cccc3nccnc23)cc1	.	.	.	/	.	.
COc1ccc(OC)c(S(=O)(=O)Nc2ccc(O)c3ccccc23)c1	.	103	.	.	.	.
COc1ccc(COC(=O)C2=C(C)NC(=O)NC2c2ccc(F)cc2)cc1 (configuration not stated)	.	.	.	.	.	.
Cn1c(Cc2ccc3c(c2)OCO3)nnc1SCC(=O)NC(C)(C)C	.	.	.	.	.	.
COc1ccccc1N1CCN(C(=O)c2oc3ccc(F)cc3c2C)CC1	.	.	.	.	.	.
CCOC(=O)/C=C/C(=O)Nc1cccc([N+](=O)[O-])c1	.	.	.	107.8	.	.
